# ± gives the standard deviation of the averaged measurements.
# Key:
# [1] = tested on: DLD1; assay: cell viability (CellTiter-Glo) relative to plate median (fraction of plate median); higher = more viable cells; conditions: 5 µM; treatment time 24 h; reporter: 7TFP
# How it was run: (§1)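 Two independent replicates were averaged for each reported value. Library compounds were applied at a final 5 µM for 24 h to colorectal cancer cell lines stably expressing lentiviral TCF/Wnt firefly luciferase reporters. Firefly luciferase or CellTiterGlo luminescence from each well was normalised to the plate median.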
# [2] = tested on: HCT116; assay: as above; conditions: 5 µM; treatment time 24 h; reporter: TCF4/Wnt
# How it was run: as §1
# [3] = tested on: SW480; assay: as above; conditions: 5 µM; treatment time 24 h; reporter: 7TFP
# How it was run: as §1
# [4] = tested on: DLD1; assay: TCF/Wnt firefly luciferase reporter signal relative to plate median (fraction of plate median); higher = higher Wnt reporter signal; conditions: 5 µM; treatment time 24 h; reporter: 7TFP
# How it was run: as §1
# [5] = tested on: SW480; assay: as above; conditions: 5 µM; treatment time 24 h; reporter: 7TFP
# How it was run: as §1
Compound,cell viability [1],cell viability [2],cell viability [3],TCF/Wnt firefly luciferase reporter signal [4],TCF/Wnt firefly luciferase reporter signal [5]
Cc1onc(-c2ccccc2)c1C(=O)N[C@@H]1C(=O)N2[C@@H]1SC(C)(C)[C@@H]2C(=O)O,0.978 ± 0.032,0.891 ± 0.1,0.978 ± 0.0014,1.21 ± 0.071,1.11 ± 0.028
CC(=O)CC(c1ccccc1)c1c(O)c2ccccc2oc1=O (stereo not given),1.02 ± 0.056,1.14 ± 0.078,0.989 ± 0.073,0.935 ± 0.062,1.12 ± 0.028
COc1ccc(C(=O)CC(=O)c2ccc(C(C)(C)C)cc2)cc1,0.879 ± 0.2,0.904 ± 0.032,1.01 ± 0.021,1 ± 0.098,1.04 ± 0.18
"NC(C(=O)O)C(O)C(=O)O (stereo not drawn) [d,l-threo-3-HYDROXYASPARTIC ACID]",0.923 ± 0.036,1.09 ± 0.11,0.949 ± 0.044,1.14 ± 0.27,1.15 ± 0.064
O=C(O)/C=C/c1ccccc1,1.09 ± 0.17,1.08 ± 0.092,1.09 ± 0.035,0.928 ± 0.086,1.05 ± 0.035
CC1(C)CC2C1CC[C@]1(CBr)CCC3C(CC(=O)O)C(=O)O[C@@]32C1 (stereo not given in full) [BROMO-3-HYDROXY-4-(SUCCIN-2-YL)-CARYOLANE gamma-LACTONE],0.95 ± 0.085,1.03 ± 0.079,0.987 ± 0.033,1.08 ± 0.035,1.095 ± 0.0071
NCCNCCNCCN,1.03,0.986 ± 0.049,1.01 ± 0.064,0.999 ± 0.058,1.03 ± 0.052
CC1=C(CC(=O)O)c2cc(F)ccc2/C1=C\c1ccc([S+](C)[O-])cc1 (stereo not given),0.941 ± 0.028,0.901 ± 0.018,0.949 ± 0.1,1.03 ± 0.23,1.03 ± 0.12
S=c1[nH]cnc2nc[nH]c12,0.733 ± 0.044,0.989 ± 0.1,0.932 ± 0.012,1.22,1.03 ± 0.021
C[C@@H]1CC[C@@]2(OC1)O[C@H]1C[C@H]3[C@@H]4CC[C@H]5C[C@@H](O)CC[C@]5(C)[C@H]4CC[C@]3(C)[C@H]1[C@@H]2C,0.953 ± 0.0057,0.875 ± 0.037,1.01,1.06 ± 0.028,0.931 ± 0.037
CNC(=C[N+](=O)[O-])NCCSCc1ccc(CN(C)C)o1,0.892 ± 0.018,0.983 ± 0.024,0.974 ± 0.011,0.998 ± 0.017,0.953 ± 0.016
Nc1nc2c(ncn2COCCO)c(=O)[nH]1,1 ± 0.11,1.01 ± 0.034,0.955 ± 0.078,0.991 ± 0.056,0.973 ± 0.053
COc1cc(-c2oc3cc(O)ccc3c(=O)c2O)ccc1O,1.03 ± 0.014,1.12 ± 0.078,1.055 ± 0.0071,1 ± 0.098,1.07 ± 0.035
O=c1cc[nH]c(=S)[nH]1,1.03 ± 0.073,1.04 ± 0.061,0.956 ± 0.076,1.03 ± 0.014,1.02 ± 0.028
COc1ccc(C(=O)CC(=O)O)c2c1C=CC(C)(C)O2,1 ± 0.013,0.978 ± 0.19,0.961 ± 0.098,0.991 ± 0.056,0.859 ± 0.042
COc1ccc(-c2c(O)c3c(OC)c4c(cc3oc2=O)OC(C)(C)C=C4)cc1,1.01,0.968 ± 0.088,0.9495 ± 0.0092,1.07 ± 0.014,1.07 ± 0.035

Compound,cell viability [1],cell viability [2],cell viability [3],TCF/Wnt firefly luciferase reporter signal [4],TCF/Wnt firefly luciferase reporter signal [5]
C[C@H](CCC(=O)O)[C@H]1CC[C@H]2[C@@H]3[C@H](O)C[C@@H]4C[C@H](O)CC[C@]4(C)[C@H]3C[C@H](O)[C@]12C,0.99 ± 0.043,1.07 ± 0.15,1.04 ± 0.066,1.02 ± 0.13,1.07 ± 0.035
COc1cc(OC)c(-c2c(OC)cc(OC)cc2OC)c(OC)c1,1.015 ± 0.0071,0.953 ± 0.14,1.02 ± 0.014,0.926 ± 0.018,1.01
O=C(O)P(=O)(O)O,1.06 ± 0.028,0.965 ± 0.05,1 ± 0.011,0.834 ± 0.0092,0.944 ± 0.031
CC(=O)O[C@H]1CC[C@]2(C)[C@H]3CC=C4[C@@H]5CC(C)(C)CC[C@]5(C(=O)O)CC[C@@]4(C)[C@]3(C)CC[C@H]2C1(C)C,1.06 ± 0.05,1.11 ± 0.11,1.02 ± 0.033,1.03,1.03 ± 0.021
Cc1onc(-c2c(Cl)cccc2Cl)c1C(=O)N[C@@H]1C(=O)N2[C@@H]1SC(C)(C)[C@@H]2C(=O)O,0.935 ± 0.027,1.05 ± 0.073,0.972 ± 0.036,1 ± 0.042,1.15 ± 0.16
C/C1=C\CC(C)(C)/C=C/CC2(C)OC2CC1 (stereo not given),1.04 ± 0.035,0.96 ± 0.099,1.03 ± 0.035,1.09 ± 0.12,0.8895 ± 0.00071
COc1cc(O)c2c(c1)C(=O)c1cc(C)cc(O)c1C2=O,0.973 ± 0.017,0.979 ± 0.016,1.01 ± 0.12,0.949 ± 0.015,1.09 ± 0.057
CCCCC1C(=O)N(c2ccccc2)N(c2ccccc2)C1=O,1.02 ± 0.063,0.987 ± 0.12,1.035 ± 0.0071,1.14 ± 0.085,1.01 ± 0.024
CCN1CCN(C(=O)N[C@@H](C(=O)N[C@@H]2C(=O)N3[C@@H]2SC(C)(C)[C@@H]3C(=O)O)c2ccccc2)C(=O)C1=O,0.994 ± 0.0085,0.993 ± 0.039,1.02 ± 0.039,1.05 ± 0.014,1.03 ± 0.086
Cc1cc(=O)oc2c(O)c(O)ccc12,0.961 ± 0.17,0.943 ± 0.03,0.925 ± 0.044,0.869 ± 0.08,0.944 ± 0.0071
O=C1[C@H](CC[C@H](O)c2ccc(F)cc2)[C@@H](c2ccc(O)cc2)N1c1ccc(F)cc1,0.828 ± 0.15,1.01 ± 0.063,0.961 ± 0.084,0.952 ± 0.17,0.919 ± 0.11
CCC1(C)CC(=O)NC1=O (stereo not given),0.932 ± 0.018,1.09 ± 0.021,1 ± 0.022,1.15 ± 0.11,0.865 ± 0.0092
CCN(CC)CCNC(=O)c1cc(Br)c(N)cc1OC,1.02 ± 0.081,1.07 ± 0.028,1.02 ± 0.047,0.985 ± 0.05,1.16 ± 0.078
O=S(=O)(O)c1cc(N=C=S)ccc1/C=C/c1ccc(N=C=S)cc1S(=O)(=O)O,0.952 ± 0.046,0.9585 ± 0.0064,1.01 ± 0.03,0.981 ± 0.11,1.05 ± 0.064
N=C(N)N/N=C/c1c(Cl)cccc1Cl,0.976 ± 0.028,1.02 ± 0.042,1.02 ± 0.014,1.02 ± 0.021,1.05 ± 0.064

# Reference: the supplement of paper PMC6522484
